Data published in PubChem BioAssay AID1159580 (chemical genetic matrix, 2015).
Values joined by “and” are separate entries in the source; they are usually repeats but may differ in a detail not shown here. Equal values may be shown once. Among all 5,500 compounds or so, about 2,000 (36%) were called active. Another 18% or so got no clear call; they are omitted. Rule as the data show it: active = normalized growth mostly below about 0.91 (no sharp cut-off); inconclusive = no clear call, values can overlap the other calls; inactive = mostly above about 0.92. The list shows a part of the results.

Assay: chemical genetic growth profiling, strain panel (AID 1159580);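 also: tested at 20 µM; growth read once vehicle control cultures reached saturation at 30 °C; 1 = growth at the plate median or of vehicle wells; lower values mean less growth of the strain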
Conditions: S. cerevisiae deletion strains, growth OD

Measured: normalized growth

O=C(O)c1cc2ccccc2c(Cc2c(O)c(C(=O)O)cc3ccccc23)c1O
active: locus YHR079C, strain IRE1, stronger effect = lower value 0.844
inactive: locus YAL021C, strain ccr4, stronger effect = lower value 0.967 | locus YAL026C, strain drs2, stronger effect = lower value 1.01 | locus YAL030W, strain snc1, stronger effect = lower value 0.994 | locus YBL061C, strain skt5, stronger effect = lower value 0.99 | locus YBR009C, strain hhf1, stronger effect = lower value 0.988 | locus YBR021W, strain FUR4, stronger effect = lower value 1.02 | locus YBR023C, strain chs3, stronger effect = lower value 0.996 | locus YBR171W, strain sec66, stronger effect = lower value 1 | locus YBR229C, strain ROT2, stronger effect = lower value 1.01 | locus YBR231C, strain swc5, stronger effect = lower value 0.977 | locus YBR279W, strain paf1, stronger effect = lower value 0.99 | locus YCL011C, strain gbp2, stronger effect = lower value 1 | locus YCL016C, strain dcc1, stronger effect = lower value 0.989 | locus YCL029C, strain bik1, stronger effect = lower value 1.01 | locus YCL061C, strain MRC1, stronger effect = lower value 1 | locus YCL069W, strain vba3, stronger effect = lower value 1 | locus YCR088W, strain abp1, stronger effect = lower value 1.01 | locus YDL005C, strain med2, stronger effect = lower value 1 | locus YDL035C, strain GPR1, stronger effect = lower value 1.01 | locus YDL040C, strain nat1, stronger effect = lower value 0.995 | locus YDL074C, strain BRE1, stronger effect = lower value 0.94 | locus YDL101C, strain DUN1, stronger effect = lower value 1 | locus YDL134C, strain PPH21, stronger effect = lower value 0.997 | locus YDL185W, strain tfp1, stronger effect = lower value 1.01 | locus YDL192W, strain arf1, stronger effect = lower value 1 | locus YDR001C, strain nth1, stronger effect = lower value 1.01 | locus YDR069C, strain doa4, stronger effect = lower value 0.989 | locus YDR101C, strain arx1, stronger effect = lower value 1.01 | locus YDR137W, strain rgp1, stronger effect = lower value 1.04 | locus YDR159W, strain sac3, stronger effect = lower value 0.97 | locus YDR162C, strain NBP2, stronger effect = lower value 0.985 | locus YDR195W, strain ref2 0.977 | locus YDR297W, strain sur2, stronger effect = lower value 0.995 | locus YDR318W, strain mcm21, stronger effect = lower value 0.988 | locus YDR334W, strain swr1, stronger effect = lower value 0.996 | locus YDR335W, strain msn5, stronger effect = lower value 1.01 | locus YDR388W, stronger effect = lower value 0.996 | locus YDR392W, strain spt3, stronger effect = lower value 0.911 | locus YDR502C, strain sam2, stronger effect = lower value 1 | locus YEL003W, strain gim4, stronger effect = lower value 1.02 | locus YEL037C, strain rad23, stronger effect = lower value 0.999 | locus YEL061C, strain CIN8 (second series), stronger effect = lower value 1 | locus YEL061C, strain CIN8, stronger effect = lower value 1.03 | locus YER015W, strain faa2, stronger effect = lower value 0.988 | locus YER016W, strain bim1, stronger effect = lower value 1 | locus YER110C, stronger effect = lower value 0.989 | locus YER111C, strain swi4, stronger effect = lower value 1.01 | locus YER155C, strain BEM2 (second series), stronger effect = lower value 0.962 | locus YER155C, strain BEM2, stronger effect = lower value 0.992 | locus YER167W, strain BCK2, stronger effect = lower value 1 | locus YFR010W, strain ubp6, stronger effect = lower value 1.01 | locus YGL078C, strain dbp3, stronger effect = lower value 1.01 | locus YGL086W, strain mad1, stronger effect = lower value 1 | locus YGL167C, strain pmr1, stronger effect = lower value 0.994 | locus YGL173C, strain kem1, stronger effect = lower value 0.997 | locus YGL227W, strain vid30, stronger effect = lower value 1 | locus YGL240W, strain doc1, stronger effect = lower value 0.96 | locus YGL248W, strain PDE1, stronger effect = lower value 0.998 | locus YGL253W, strain hxk2, stronger effect = lower value 1.01 | locus YGR078C, strain PAC10, stronger effect = lower value 0.996 | locus YGR135W, strain pre9, stronger effect = lower value 0.99 | locus YGR252W, strain gcn5, stronger effect = lower value 0.978 | locus YHR013C, strain ard1, stronger effect = lower value 0.966 | locus YHR027C, strain rpn1, stronger effect = lower value 1 | locus YHR030C, strain SLT2, stronger effect = lower value 1.01 and 0.859 | locus YHR079C, strain IRE1 (second series), stronger effect = lower value 0.992 | locus YHR094C, strain hxt1, stronger effect = lower value 0.999 | locus YHR129C, strain ARP1, stronger effect = lower value 0.995 | locus YHR142W, strain chs7, stronger effect = lower value 1.02 | locus YHR200W, strain rpn10, stronger effect = lower value 0.991 | locus YIL066C, strain RNR3, stronger effect = lower value 0.986 | locus YIL073C, strain SPO22, stronger effect = lower value 1.02 | locus YIL125W, strain kgd1, stronger effect = lower value 0.994 | locus YIR030C, strain dcg1, stronger effect = lower value 1 | locus YJL092W, strain hpr5, stronger effect = lower value 1.01 | locus YJL095W, strain BCK1 (second series), stronger effect = lower value 0.992 | locus YJL115W, strain asf1, stronger effect = lower value 1 | locus YJL129C, strain trk1, stronger effect = lower value 0.976 | locus YJL134W, strain LCB3, stronger effect = lower value 0.99 | locus YJL154C, strain vps35, stronger effect = lower value 1 | locus YJL164C, strain tpk1, stronger effect = lower value 0.99 | locus YJL166W, strain qcr8, stronger effect = lower value 0.992 | locus YJL168C, strain set2, stronger effect = lower value 0.977 | locus YJL187C, strain SWE1 (second series), stronger effect = lower value 1 | locus YJL187C, strain SWE1, stronger effect = lower value 1.02
0.99 (inactive) and 0.866 (active): locus YJL095W, strain BCK1, stronger effect = lower value
